Inconclusive results are not listed. The source made the active and inactive calls. Calls follow the shape of the dose curve; as a rule, active = well fitted curve in the direction sought with a large enough effect in the repeat runs; inconclusive = weak or mixed curves; inactive = no such curve, though single readings can be large; an effect the other way counts as inactive or inconclusive.
Tests used:
[1] = Human pregnane X receptor (PXR) small molecule agonists, qHTS cell viability counter screen (AID 1346977); also: nearly all actives have a fitted effect of over 50% in size; also: potency is read from the fitted curve at half-maximal effect
Outline: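 Fluorescence read-out (CellTiter-Fluor) of viability in PXR-Luc HepG2 cells, multiplexed with the luciferase agonist read. Compounds in DMSO added after 5hr plating; 24hr total exposure at 37C, 5% CO2.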

[2] = Caspase-3/7 induction in HepG2 cells by small molecules, qHTS assay (AID 1346978); also: nearly all actives have a fitted effect of over 15% in size
Outline: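 Wild-type HepG2 cells (2,000/well) were settled 5 h at 37 C, 5% CO2, then exposed to compounds in DMSO for 17 h. Caspase-3/7 activity was read by luminescence 30 min after adding Caspase-Glo 3/7 reagent at room temperature.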

[3] = Caspase-3/7 induction in CHO-K1 cells by small molecules, qHTS cell viability counter screen (AID 1346979); also: nearly all actives have a fitted effect of over 35% in size
Outline: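 CHO-K1 wt, 1,500 cells/well; 5hr pre-incubation 37C/5% CO2; compound pin transfer (DMSO); 16hr exposure; CellTiter-Fluor added, 1hr, fluorescence read.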

[4] = Caspase-3/7 induction in CHO-K1 cells by small molecules, qHTS assay (AID 1346980); also: nearly all actives have a fitted effect of over 15% in size
Outline: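 Wild-type cells were seeded at 1,500 per well and settled 5 hr at 37 C, 5% CO2, then exposed to DMSO-dissolved compounds for 17 hr. Caspase-Glo 3/7 reagent was added, and luminescence was read after 30min at room temperature.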

[5] = Caspase-3/7 induction in HepG2 cells by small molecules, qHTS cell viability counter screen (AID 1346981); also: series mostly up to about 92 µM; nearly all actives have a fitted effect of over 30% in size
Outline: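 Steps: seed 2,000 HepG2 cells per well; incubate 5 hr at 37 C; pin-add compounds in DMSO; incubate 16 hr; add CellTiter-Fluor; after 1 hr at 37 C and 5% CO2, read fluorescence.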

[6] = molecular target: Nuclear receptor subfamily 1 group I member 2 (Rattus norvegicus) (UniProt Q9R1A7); experiment: Rat pregnane X receptor (rPXR) activation by small molecules, qHTS assay (AID 1346983); details: rPXR luciferase reporter cells, One-Glo luminescence, 24 h; hits give high values; also: nearly all actives have a fitted effect of over 20% in size
Outline: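 Cell-based rPXR luciferase reporter assay, 2,000 cells per well, rested 5hr at 37 C before compound addition in DMSO, then 24 hr at 37 C. One-Glo reagent was added and luminescence read after 30 min at room temperature.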

[7] = molecular target: Cytochrome P450 2D6 (Homo sapiens) (UniProt P10635); experiment: Cytochrome P450 Family 2 Subfamily D Member 6 (CYP2D6) small molecule antagonists: luciferase reporter qHTS assay (AID 1671196); also: series mostly up to about 120 µM; nearly all actives have a fitted effect of over 50% in size
Outline: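 P450-Glo format: CYP2D6 converts a proluciferin substrate to luciferin in an NADPH-driven reaction lasting 1 h at room temperature. Light output, proportional to CYP2D6 activity, reflects interference by test chemicals.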

[8] = molecular target: Cytochrome P450 2C19 (Homo sapiens) (UniProt P33261); experiment: Cytochrome P450 Family 2 Subfamily C Member 19 (CYP2C19) small molecule antagonists: luciferase reporter qHTS assay (AID 1671197); also: series mostly up to about 120 µM; nearly all actives have a fitted effect of over 65% in size
Outline: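 Light output is proportional to CYP2C19 activity: proluciferin substrate is converted to luciferin, then detected by a luciferin detection reagent that also stops the 1 h, 37C NADPH-driven reaction. Ketoconazole serves as positive control.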

[9] = molecular target: Cytochrome P450 2C9 (Homo sapiens) (UniProt P11712); experiment: Cytochrome P450 Family 2 Subfamily C Member 9 (CYP2C9) small molecule antagonists: luciferase reporter qHTS assay (AID 1671198); also: series mostly up to about 120 µM; nearly all actives have a fitted effect of over 50% in size
Outline: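 CYP2C9 activity was measured with a P450-Glo proluciferin substrate. Enzyme–substrate mix was held with compound for 10 min at room temperature, then NADPH regeneration solution was added for 1 h at 37C. Luciferin product was read as luminescence.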

[10] = molecular target: Cytochrome P450 1A2 (Homo sapiens) (UniProt P05177); experiment: Cytochrome P450 Family 1 Subfamily A Member 2 (CYP1A2) small molecule antagonists: luciferase reporter qHTS assay (AID 1671199); also: nearly all actives have a fitted effect of over 50% in size; also: potency is read from the fitted curve at half-maximal effect; as to activity change, negative = inhibition: series mostly up to about 120 µM
Outline: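 Inhibition of CYP1A2 conversion of proluciferin to luciferin, detected by luminescence. Reaction run 1 h at room temperature with NADPH regeneration after brief compound preincubation.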

[11] = molecular target: Voltage-gated inwardly rectifying potassium channel KCNH2 (Homo sapiens) (UniProt Q12809); experiment: Human Ether-a-go-go-Related Gene (hERG) channel small molecule antagonists: fluorescence cell-based qHTS assay (AID 1671200)
Outline: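 Read-out: thallium influx as a surrogate for potassium, tracked as fluorescence (480 nm ex/540 nm em) every second for 2 min after Stimulus Buffer addition in dye-loaded hERG-U2OS cells.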

[12] = molecular target: Cytochrome P450 3A4 (Homo sapiens) (UniProt P08684); experiment: Cytochrome P450 Family 3 Subfamily A Member 4 (CYP3A4) small molecule antagonists: luciferase reporter qHTS assay (AID 1671201)
Outline: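 Luminescent readout (RLU) proportional to CYP3A4 activity, from luciferin generated off a proluciferin substrate. Enzyme–substrate mix plus compound 10 min at room temp, NADPH regeneration 1 h, detection reagent 20 min.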

[13] = molecular target: Nuclear receptor subfamily 1 group I member 2 (Homo sapiens) (UniProt O75469); experiment: Human pregnane X receptor (PXR) small molecule agonists, qHTS assay (AID 1346982); also: nearly all actives have a fitted effect of over 35% in size
Outline: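 Agonist mode qHTS: PXR-Luc HepG2 cells plated 5 hr before DMSO-dissolved compounds were pinned in, cultured 24 hr at 37 C, 5% CO2; ONE-Glo luminescence readout.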

[14] = molecular target: Nuclear receptor subfamily 1 group I member 2 (Homo sapiens) (UniProt O75469); experiment: CYP3A4 induction through human pregnane X receptor (PXR) by small molecules, qHTS assay (AID 1346984); also: nearly all actives have a fitted effect of over 40% in size; also: potency is read from the fitted curve at half-maximal effect
Outline: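 Steps: seed DPX-2 cells, 5 hr at 37C; pin-transfer compounds; 24 hr at 37C; add Luciferin-IPA (3uM final), 3 hr at 37C; add One-Glo, 30 min RT; read luminescence.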

[15] = molecular target: Nuclear receptor subfamily 1 group I member 2 (Homo sapiens) (UniProt O75469); experiment: Human pregnane X receptor (PXR) activation by small molecules, qHTS assay (AID 1346985); also: nearly all actives have a fitted effect of over 40% in size
Outline: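 DPX-2 cells (HepG2 co-transfected with a PXR response element and a CYP3A4-promoter luciferase construct) were seeded at 2,000 per well, rested 5 hr at 37C, then exposed to DMSO-dissolved compounds for 24 hr. Activation was read as luciferase luminescence.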
% is scaled to controls: 0 for no effect and ±100 for the full control effect.

Chain of Cytochrome P450 2C19 (Homo sapiens) (P33261 whole entry, looked up): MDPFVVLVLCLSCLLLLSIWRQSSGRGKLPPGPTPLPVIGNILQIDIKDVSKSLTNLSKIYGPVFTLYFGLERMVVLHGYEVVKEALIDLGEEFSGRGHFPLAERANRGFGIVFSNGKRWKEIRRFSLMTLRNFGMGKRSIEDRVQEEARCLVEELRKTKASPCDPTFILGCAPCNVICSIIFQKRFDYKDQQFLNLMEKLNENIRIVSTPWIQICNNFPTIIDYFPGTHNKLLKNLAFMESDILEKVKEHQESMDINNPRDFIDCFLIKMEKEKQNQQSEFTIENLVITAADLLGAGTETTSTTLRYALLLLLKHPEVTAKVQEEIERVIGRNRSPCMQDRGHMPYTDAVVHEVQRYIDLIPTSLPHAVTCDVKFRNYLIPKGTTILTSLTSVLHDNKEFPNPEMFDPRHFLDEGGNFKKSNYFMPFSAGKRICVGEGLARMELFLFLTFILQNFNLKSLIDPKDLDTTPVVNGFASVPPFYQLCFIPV
Chain of Cytochrome P450 2C9 (Homo sapiens) (P11712 whole entry, looked up): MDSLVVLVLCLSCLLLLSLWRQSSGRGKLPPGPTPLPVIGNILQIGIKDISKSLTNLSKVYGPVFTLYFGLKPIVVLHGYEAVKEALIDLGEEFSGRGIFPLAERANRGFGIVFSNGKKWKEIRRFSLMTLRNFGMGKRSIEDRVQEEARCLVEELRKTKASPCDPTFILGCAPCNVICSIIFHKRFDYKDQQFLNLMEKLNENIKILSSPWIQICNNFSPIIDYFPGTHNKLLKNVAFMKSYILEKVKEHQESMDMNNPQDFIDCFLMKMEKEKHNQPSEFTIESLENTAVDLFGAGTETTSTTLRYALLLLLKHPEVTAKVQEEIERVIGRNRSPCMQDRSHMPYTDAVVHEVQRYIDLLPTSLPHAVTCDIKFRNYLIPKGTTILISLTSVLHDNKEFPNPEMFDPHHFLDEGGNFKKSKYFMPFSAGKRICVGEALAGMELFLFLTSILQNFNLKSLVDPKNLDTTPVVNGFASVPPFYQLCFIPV
Chain of Cytochrome P450 1A2 (Homo sapiens) (P05177 whole entry, looked up): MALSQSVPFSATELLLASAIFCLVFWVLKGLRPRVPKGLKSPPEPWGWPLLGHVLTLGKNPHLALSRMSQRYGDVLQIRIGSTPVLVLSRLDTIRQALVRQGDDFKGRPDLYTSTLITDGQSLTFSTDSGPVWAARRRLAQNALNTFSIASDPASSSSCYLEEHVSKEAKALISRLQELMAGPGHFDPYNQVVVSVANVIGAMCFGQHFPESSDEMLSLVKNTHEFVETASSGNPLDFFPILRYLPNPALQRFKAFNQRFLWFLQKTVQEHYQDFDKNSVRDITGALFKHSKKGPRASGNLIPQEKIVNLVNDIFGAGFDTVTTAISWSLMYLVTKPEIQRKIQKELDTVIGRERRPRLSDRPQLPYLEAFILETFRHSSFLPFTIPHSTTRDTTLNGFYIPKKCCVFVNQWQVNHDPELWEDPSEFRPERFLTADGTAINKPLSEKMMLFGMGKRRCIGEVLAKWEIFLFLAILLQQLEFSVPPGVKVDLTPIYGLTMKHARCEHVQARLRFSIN
Chain of Cytochrome P450 2D6 (Homo sapiens) (P10635 whole entry, looked up): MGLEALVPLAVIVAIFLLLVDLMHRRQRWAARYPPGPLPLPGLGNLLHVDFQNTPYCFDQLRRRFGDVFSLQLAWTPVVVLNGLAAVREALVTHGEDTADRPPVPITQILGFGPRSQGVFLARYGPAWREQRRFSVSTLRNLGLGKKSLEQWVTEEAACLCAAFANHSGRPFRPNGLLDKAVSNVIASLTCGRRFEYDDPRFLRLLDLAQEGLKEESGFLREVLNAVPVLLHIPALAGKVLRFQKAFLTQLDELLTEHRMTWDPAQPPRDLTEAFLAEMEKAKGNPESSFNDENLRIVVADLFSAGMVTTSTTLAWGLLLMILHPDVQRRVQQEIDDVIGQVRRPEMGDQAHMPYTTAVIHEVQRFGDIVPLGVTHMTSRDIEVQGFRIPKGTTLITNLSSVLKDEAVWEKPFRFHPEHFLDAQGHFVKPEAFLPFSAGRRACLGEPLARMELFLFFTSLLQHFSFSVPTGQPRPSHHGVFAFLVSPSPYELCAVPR
Chain of Voltage-gated inwardly rectifying potassium channel KCNH2 (Homo sapiens) (Q12809 whole entry, looked up): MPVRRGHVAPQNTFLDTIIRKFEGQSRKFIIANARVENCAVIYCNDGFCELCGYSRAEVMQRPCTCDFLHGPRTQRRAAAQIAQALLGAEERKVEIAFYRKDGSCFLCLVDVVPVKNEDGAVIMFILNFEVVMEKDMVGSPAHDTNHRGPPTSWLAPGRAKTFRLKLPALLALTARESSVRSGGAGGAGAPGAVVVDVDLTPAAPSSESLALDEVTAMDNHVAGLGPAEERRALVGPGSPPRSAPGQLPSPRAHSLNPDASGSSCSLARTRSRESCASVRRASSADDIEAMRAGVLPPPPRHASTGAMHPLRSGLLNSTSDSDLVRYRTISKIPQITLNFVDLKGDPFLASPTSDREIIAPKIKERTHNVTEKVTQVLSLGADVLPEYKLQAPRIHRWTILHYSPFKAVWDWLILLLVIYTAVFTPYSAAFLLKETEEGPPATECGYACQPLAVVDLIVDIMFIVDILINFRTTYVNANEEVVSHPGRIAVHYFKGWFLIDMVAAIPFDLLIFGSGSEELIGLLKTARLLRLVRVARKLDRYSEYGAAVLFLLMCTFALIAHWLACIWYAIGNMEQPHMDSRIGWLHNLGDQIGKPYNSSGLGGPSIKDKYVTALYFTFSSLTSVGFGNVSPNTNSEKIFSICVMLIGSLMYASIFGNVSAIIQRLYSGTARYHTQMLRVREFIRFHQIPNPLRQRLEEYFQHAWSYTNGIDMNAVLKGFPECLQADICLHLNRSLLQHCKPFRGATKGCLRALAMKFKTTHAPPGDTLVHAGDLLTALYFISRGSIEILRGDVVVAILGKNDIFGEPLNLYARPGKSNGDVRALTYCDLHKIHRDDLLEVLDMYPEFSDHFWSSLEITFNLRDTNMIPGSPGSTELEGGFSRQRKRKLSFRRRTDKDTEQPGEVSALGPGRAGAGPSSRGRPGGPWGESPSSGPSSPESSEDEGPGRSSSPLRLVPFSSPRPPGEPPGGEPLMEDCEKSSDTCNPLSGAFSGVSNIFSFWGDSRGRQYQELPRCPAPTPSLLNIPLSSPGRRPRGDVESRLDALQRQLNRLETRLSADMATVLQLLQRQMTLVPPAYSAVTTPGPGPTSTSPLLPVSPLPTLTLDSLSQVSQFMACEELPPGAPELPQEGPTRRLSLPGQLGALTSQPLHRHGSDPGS
Chain of Nuclear receptor subfamily 1 group I member 2 (Homo sapiens) (O75469 whole entry, looked up): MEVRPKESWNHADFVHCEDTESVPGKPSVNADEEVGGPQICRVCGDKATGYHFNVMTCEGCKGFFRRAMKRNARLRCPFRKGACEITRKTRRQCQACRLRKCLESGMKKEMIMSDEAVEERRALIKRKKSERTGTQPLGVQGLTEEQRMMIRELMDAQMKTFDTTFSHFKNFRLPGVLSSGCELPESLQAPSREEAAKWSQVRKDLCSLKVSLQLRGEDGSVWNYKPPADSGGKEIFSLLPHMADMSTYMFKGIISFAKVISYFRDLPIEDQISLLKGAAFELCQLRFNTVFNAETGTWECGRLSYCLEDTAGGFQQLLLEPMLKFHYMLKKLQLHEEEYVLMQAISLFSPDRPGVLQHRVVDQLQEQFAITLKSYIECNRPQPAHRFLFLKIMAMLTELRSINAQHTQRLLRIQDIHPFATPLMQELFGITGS
Chain of Nuclear receptor subfamily 1 group I member 2 (Rattus norvegicus) (Q9R1A7 whole entry, looked up): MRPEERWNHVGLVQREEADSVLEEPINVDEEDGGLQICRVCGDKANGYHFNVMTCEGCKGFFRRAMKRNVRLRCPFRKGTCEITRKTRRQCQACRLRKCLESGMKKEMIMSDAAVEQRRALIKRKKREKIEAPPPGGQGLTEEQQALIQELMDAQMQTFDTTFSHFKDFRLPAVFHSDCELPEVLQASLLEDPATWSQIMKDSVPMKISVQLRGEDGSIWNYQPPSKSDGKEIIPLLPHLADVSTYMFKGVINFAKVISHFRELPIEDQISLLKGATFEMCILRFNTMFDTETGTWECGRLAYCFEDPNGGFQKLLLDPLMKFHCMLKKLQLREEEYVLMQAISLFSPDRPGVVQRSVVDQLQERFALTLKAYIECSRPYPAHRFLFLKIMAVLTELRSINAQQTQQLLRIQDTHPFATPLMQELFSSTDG
Chain of Cytochrome P450 3A4 (Homo sapiens) (P08684 whole entry, looked up): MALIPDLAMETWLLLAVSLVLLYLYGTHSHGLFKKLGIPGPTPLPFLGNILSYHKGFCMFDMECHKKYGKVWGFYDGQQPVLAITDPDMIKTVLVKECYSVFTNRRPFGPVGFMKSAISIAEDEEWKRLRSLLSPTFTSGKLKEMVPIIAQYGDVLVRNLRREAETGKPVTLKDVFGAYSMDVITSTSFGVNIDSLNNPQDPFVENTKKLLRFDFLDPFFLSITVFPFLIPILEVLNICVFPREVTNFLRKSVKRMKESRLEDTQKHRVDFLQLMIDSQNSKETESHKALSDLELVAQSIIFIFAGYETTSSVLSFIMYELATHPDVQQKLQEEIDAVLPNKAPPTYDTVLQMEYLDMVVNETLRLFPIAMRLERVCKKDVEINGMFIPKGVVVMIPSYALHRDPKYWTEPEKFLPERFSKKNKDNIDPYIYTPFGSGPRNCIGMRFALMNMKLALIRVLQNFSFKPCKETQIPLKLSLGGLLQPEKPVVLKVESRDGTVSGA

CC[N+](C)(C)c1cccc(O)c1
inactive: Potency [1] | Potency [2] | Potency [3] | outcome [4] | Potency [5] | max activation [6] -3.46% | Potency [7] | Potency [8] | Potency [9] | Potency [10] | Potency [11] | Potency [12]

CCC=O
inactive: Potency [1] | Potency [2] | Potency [3] | outcome [4] | Potency [5] | Potency [13] | Potency [7] | Potency [8] | Potency [9] | Potency [11] | Potency [12]

COc1ccc2c(c1)CCCC2=O
active: Potency [10] 13.8 µM
inactive: Potency [2] | Potency [3] | outcome [4] | Potency [5] | Potency [13] | Potency [8] | Potency [9] | Potency [11] | Potency [12]

CCN(CC)CCOCCOC(=O)C1(c2ccccc2)CCCC1
active: Potency [1] 26.6 µM | Potency [14] 12.6 µM
inactive: Potency [2] | Potency [3] | outcome [4] | Potency [5] | max activation [6] 0.476% | Potency [8] | Potency [9] | Potency [10]

CC(=O)OCC(=O)[C@@]1(O)CC[C@H]2[C@@H]3CCC4=CC(=O)CC[C@]4(C)[C@H]3C(=O)C[C@@]21C
inactive: Potency [2] | Potency [3] | Potency [5] | Potency [13] | Potency [8] | Potency [10] | Potency [11] | Potency [12]

Cc1cccn2c(=O)c(-c3nnn[nH]3)cnc12
inactive: activity change, negative = cytotoxicity [1] -2.85% [at 19 µM] | caspase activation [2] -1.09% [at 19 µM] | Potency [3] | activity change, negative = cytotoxicity [5] -1.23% [at 19 µM] | activation [13] -6.8% [at 19 µM] | max activation [6] -7.7% | Potency [14] | Potency [15] | Potency [8] | activity change, negative = inhibition [9] -1.3% [at 23.6 µM] | activity change, negative = inhibition [11] 0.271% [at 15.8 µM] | activity change, negative = inhibition [12] 2.55% [at 23.6 µM]

Brc1c(NC2=NCCN2)ccc2nccnc12
inactive: Potency [2] | Potency [3] | outcome [4] | Potency [5]

OCCOc1ccc(OCCO)cc1
inactive: Potency [1] | Potency [2] | Potency [3] | outcome [4] | Potency [5] | Potency [13] | Potency [8] | Potency [9] | Potency [11] | Potency [12]

CC(C)OC(=O)c1ccccc1
inactive: Potency [1] | Potency [2] | Potency [3] | outcome [4] | Potency [5] | Potency [13] | Potency [8] | Potency [9] | Potency [10] | Potency [12]

ClC(Cl)(Br)Br
inactive: Potency [1] | Potency [2] | Potency [3] | Potency [5] | Potency [13] | Potency [8] | Potency [9] | Potency [11] | Potency [12]

NC(=O)Nc1ccccc1
inactive: Potency [1] | Potency [2] | Potency [3] | outcome [4] | Potency [5] | Potency [13] | Potency [7] | Potency [8] | Potency [9] | Potency [11] | Potency [12]

CN(C(=O)c1c(O)c2ccccc2n(C)c1=O)c1ccccc1
inactive: Potency [1] | Potency [2] | Potency [3] | outcome [4] | Potency [5] | max activation [6] -3.59% | Potency [7] | Potency [8] | Potency [10] | Potency [11] | Potency [12]

CN1N=C(C(N)=O)CCC1=O
inactive: Potency [1] | Potency [2] | Potency [3] | outcome [4] | Potency [5] | Potency [13] | Potency [8] | Potency [9] | Potency [11]

— PubChem BioAssay (Tox21)
